Screening data as filed in PubChem.
A selection: hits, their analogues and other compounds. The true share with any hit is near 3.8%.
GLS inhibitor – glutaminase GLS (human) inhibition | AID 624170 | actives 0.21% (n = 410,000) | GLS enzymatic activity, qHTS titration | Potency, µM (doses to about 45.5 µM), for the others: at the highest dose activity change, negative = inhibition, most hits filed as inhibitors | O94925
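Enzyme dispensed in phosphate buffer (45 mM, pH 8.2, 0.02% Tween-20), compounds pinned in, then 1 mM L-glutamine solution and the glutamate oxidase–HRP–Amplex Red mix added; fluorescence read immediately and again after 30 min at room temperature.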
TrxR1 inh – rat TrxR1 inhibition. recombinant rTrxR1, NADPH fluorescence consumption, selenite substrate. actives 1% (n = 390,000). AID 588453. Potency, µM (titrated, usually from 114 µM), for the others: at the top dose activity change, negative = inhibition, usual class: inhibitors; also: nearly all actives have a fitted effect of over 65% in size
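Rat TrxR1 (90 nM in the dispensed reagent) was pre-reduced with 400 uM NADPH for 5 min at room temperature, then incubated with compound for 15 min. After 400 uM selenite was added, NADPH fluorescence (Ex 340/Em 450 nm) was followed for 8 min.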
VDR inh – blocks the human vitamin D receptor | P11473 | VDR-SRC2-3 peptide fluorescence polarization, 2 h | Potency, µM, for inactives: max response, negative = inhibition, most hits filed as inhibitors | actives 0.93% (n = 400,000)
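The screen uses fluorescence polarization to detect compounds that interfere with recruitment of the SRC2-3 coactivator peptide to VDR; plates are read after 2 h at room temperature.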
Sfp PPTase inh – Sfp phosphopantetheinyl transferase inhibition | Q9F4F7 | actives 3.5% (n = 310,000) | Potency, µM, inactives show largest response in the series, negative = inhibition, actives largely listed as inhibitors | Biochemical Sfp PPTase activity, qHTS;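 also: the enzyme is Sfp with the accession as filed and its product quenches rhodamine fluorescence; 0% = enzyme reaction without inhibitor and -100% = no enzyme wells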
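After 15 min at room temperature with compound, 15 nM Sfp received 5 uM rhodamine-CoA plus 12.5 uM BHQ-2-ybbR (50 mM Hepes pH 7.6, 10 mM MgCl2). Rate came from the fluorescence difference over 30 min, ex 525/em 598 nm.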
KAT2A inh – GCN5L2 (KAT2A) acetyltransferase inhibition; Q92830; GCN5L2 HAT assay, ThioGlo1 CoA-SH fluorescence; Potency, µM (series often up to 58.9 µM), inactives show at the highest dose activity change, negative = inhibition, hits mostly inhibitors; actives 0.21% (n = 390,000)
Target sequence (Q92830 whole entry, looked up): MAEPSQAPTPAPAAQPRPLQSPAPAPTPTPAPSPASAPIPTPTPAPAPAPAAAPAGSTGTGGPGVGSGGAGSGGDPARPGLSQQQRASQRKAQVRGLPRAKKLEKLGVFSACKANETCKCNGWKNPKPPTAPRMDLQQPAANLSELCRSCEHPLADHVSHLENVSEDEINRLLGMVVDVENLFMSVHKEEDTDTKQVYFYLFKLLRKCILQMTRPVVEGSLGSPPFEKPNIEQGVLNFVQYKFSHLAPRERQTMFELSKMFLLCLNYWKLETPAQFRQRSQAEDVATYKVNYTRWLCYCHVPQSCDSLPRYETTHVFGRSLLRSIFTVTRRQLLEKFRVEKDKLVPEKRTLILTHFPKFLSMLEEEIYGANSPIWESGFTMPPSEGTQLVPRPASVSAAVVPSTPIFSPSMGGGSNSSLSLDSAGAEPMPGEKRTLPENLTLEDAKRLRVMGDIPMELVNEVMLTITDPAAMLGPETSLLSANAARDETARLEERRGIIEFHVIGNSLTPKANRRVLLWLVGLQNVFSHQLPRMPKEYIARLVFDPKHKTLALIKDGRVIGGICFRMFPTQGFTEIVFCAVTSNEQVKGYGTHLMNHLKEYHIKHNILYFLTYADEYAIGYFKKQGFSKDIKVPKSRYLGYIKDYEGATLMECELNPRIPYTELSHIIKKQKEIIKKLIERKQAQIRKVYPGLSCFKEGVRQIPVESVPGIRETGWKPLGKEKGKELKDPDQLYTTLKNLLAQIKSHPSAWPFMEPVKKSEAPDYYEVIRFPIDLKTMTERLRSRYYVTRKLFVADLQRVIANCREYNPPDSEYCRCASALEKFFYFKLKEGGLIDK
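Titration-based screen in which CoA formation is detected via maleimide probe ThioGlo1 (50uM) turning fluorescent on thiol reaction; substrates H3(1-25) 75uM and acetyl-CoA 70uM, GCN5L2 20nM, 20 min incubation at room temperature.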
TrxR1 substrate – substrates of rat thioredoxin reductase 1 | O89049 | purified TrxR1 substrate turnover, NADPH consumption readout | Potency, µM (highest dose often 114 µM), for the others: top-dose activity change, negative = substrate turnover | actives 0.01% (n = 390,000); also: nearly all actives have a fitted effect of over 50% in size
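Rat TrxR1, dispensed at 90 nM, was prereduced with 400 uM NADPH (final) for 5 min at ~22 deg C, then incubated with compound 15 min before 400 uM selenite. A first-read NADPH fluorescence drop versus no-compound background flagged substrates.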
* = called active by the depositor; ? = inconclusive; nt = not tested or not shown; [ ] = remark or other dose. Calls follow the shape of the dose curve; as a rule, active = well fitted curve in the direction sought with a large enough effect; inconclusive = small, poorly fitted or top-dose-only effect, or another doubt; inactive = no such curve, though single readings can be large; an effect the other way counts as inactive or inconclusive. Unless noted, % is scaled to controls: 0 for no effect and ±100 for the full control effect; potency is read from the fitted curve at half-maximal effect.

SMILES	GLS inhibitor	TrxR1 inh	VDR inh	Sfp PPTase inh	KAT2A inh	TrxR1 substrate
NC(N)=N/N=C/c1ccc(OCc2ccccc2)cc1	13.3%	32.9%	12.1%	-15.0%	-4.2%	10.5%
O=C1NC2CCCCC2C(=O)N1OS(=O)(=O)c1ccccc1 (configuration not stated)	-26.9%	3.55µM*	15.8µM*	nt	nt	-2.4%[57.1 µM]
CCCn1nc(C(=O)Nc2ccc(S(=O)(=O)Nc3ncccn3)cc2)c2ccccc2c1=O	11.1%	4.2%	27.5%	22.1%	-0.7%	-1.4%
Cc1ccc(S(=O)(=O)c2cc3c(=O)n4ccccc4nc3n(CCCN3CCOCC3)c2=N)cc1C	?	12.6%	-8.1%	-4.5%	-6.1%	29.4%
CCN(CC)C(=S)SCC(=O)c1ccc(F)cc1	5.3%	20.4%	3.3%	3.6%	-4.0%	9.7%[57.1 µM]
COc1ccc(NC(=O)C2CC(=O)n3cnnc3S2)cc1 (configuration not stated)	18.0%	?	-2.6%	56.2µM*	7.3%	-1.1%
CCOC(=O)c1c(NC(=O)c2nc(S(C)(=O)=O)ncc2Cl)sc(C(C)=O)c1C	5.1%	1.41µM*	-28.5%	nt	-2.6%	4.4%
COc1cccc(CN2CCc3[nH]c(=S)[nH]c(=O)c3C2)c1	-5.5%	-7.8%	-10.0%	-27.5%	-7.4%	2.1%
Nc1nc2c(s1)CCc1ccccc1-2	-1.6%	8.9%	?	79.4µM*	0.4%	0.0%
COc1ccc(C(=O)/C=C2\C(=O)Nc3ccc(Br)cc32)cc1	0.7%	-2.3%[11.4 µM]	?	nt	nt	3.9%[11.4 µM]
CCOC(=O)c1c(N)sc(C(=O)N2CCCCCC2)c1C	-2.8%	3.8%[57.1 µM]	26.1%	1.3%	1.3%	8.1%[57.1 µM]
O=C(c1csc(Nc2ccccc2Cl)n1)N1CCCC1	22.9%	-18.0%	-3.4%	79.4µM*	-26.6%	2.4%
CCC1=NN2C(=N)/C(=C/c3c(C)nn(-c4ccccc4)c3Cl)C(=O)N=C2S1	-2.1%	?	?	-2.2%	-2.0%	-8.3%
CCOC(=O)CCC(=O)Nc1cc(S(=O)(=O)N2CCOCC2)ccc1N1CCCCC1	-0.1%	21.7%	14.9%	nt	-0.6%	4.4%
COc1ccc(C(=O)Oc2c(OC)cc(C(=S)N3CCOCC3)cc2OC)cc1OC	-12.6%	-18.5%	?	39.8µM*	?	-10.9%
CN(C)c1cccc2c(C=C(C#N)C#N)ccc(N(C)C)c12	22.8%	25.1µM*	-13.3%	-4.4%	-3.1%	-10.8%
CCCCN1CCCC[C@H]1C(=O)Nc1c(C)cccc1C	4.0%	nt	3.6%	19.2%	8.4%[21.4 µM]	nt
COc1ccc(C2C(C#N)=C(N)Oc3c2oc(CO)cc3=O)cc1 (configuration not stated)	-13.1%	23.3%	-8.4%	56.2µM*	-8.7%	-1.2%
O=C(NCCCNC(=O)c1ccco1)c1ccc(Cl)cc1	1.3%	12.8%[57.1 µM]	-3.2%	9.1%	-8.0%	3.0%[57.1 µM]
S=c1[nH]nc(Cc2ccc(Br)cc2)n1/N=C/c1ccc(Cl)cc1	3.5%	36.0%[57.1 µM]	79.4µM*	14.1µM*	-9.4%	13.4%[57.1 µM]
CC(C)(C)S(=O)(=O)N1Cc2ccc(CO)cc2[C@@H]1CCO	0.8%	4.2%	2.6%	nt	nt	0.6%
Cn1c(=O)[nH]c(=O)c2c1nc(NN)n2CCOc1ccccc1	-5.1%	0.6%[57.1 µM]	-0.6%	25.1µM*	3.0%	10.4%[57.1 µM]
CC(=O)N1CCC2(CC1)C(C#N)=C(N)Oc1c2sc2nc(C)cc(C)c12	-15.4%	-20.5%	1.2%	-29.1%	-5.8%	-5.8%
S=c1[nH]nc(COc2ccccc2)n1/N=C/c1ccc(Cl)cc1	-1.8%	-8.5%	?	-28.5%	-5.0%	-3.3%[57.1 µM]
Cc1ccc(S(=O)(=O)CNC(=S)c2ccc3ccccc3c2)cc1	12.8%	39.8µM*	-26.8%	56.2µM*	-4.2%	-15.9%
SMILES	GLS inhibitor	TrxR1 inh	VDR inh	Sfp PPTase inh	KAT2A inh	TrxR1 substrate
O=C1[C@H]2CCC=C[C@H]2[C@H](c2cccc(Br)c2)N1Cc1ccccc1	13.1%	-33.5%	?	112µM*	-5.5%	-4.4%
O=C1O[C@H](CN2CCOCC2)CN1/N=C\c1ccc([N+](=O)[O-])o1	4.7%[20 µM]	nt	28.2µM*	18.6%	5.6%[21.4 µM]	nt
Fc1ccccc1-c1nc(-c2ccncc2)no1	-0.9%	22.6%	-11.9%	17.0%	3.4%	3.4%
CC1CN(C(c2ccco2)c2sc3ncnn3c2O)CC(C)O1 (configuration not stated)	1.1%	-11.8%[57.1 µM]	-21.1%	39.8µM*	-4.9%	-0.4%[57.1 µM]
CNC(=O)c1ccc(Nc2nnc(-c3ccc(O)cc3)c3ccccc23)cc1	?	?	-2.1%	-0.2%	-3.4%	-1.5%
Oc1ccc(C(=S)N2CCCCCC2)cc1	35.0%	-3.4%	6.7%	56.2µM*	-3.5%	0.7%
CCc1nnc(N/N=C/c2cc(Br)c(O)cc2O)n1N	25.6%	-19.7%	4.6%	50.1µM*	-2.9%	-14.0%
CN1CCN(C(=O)/C(=C\c2ccccc2)c2ccccc2)CC1	5.5%	1.9%	-14.8%	-1.3%	-2.5%	0.1%
CN1CCN(C(c2ccc(Cl)cc2)c2cc(Cl)c3cccnc3c2O)CC1 (configuration not stated)	?	6.31µM*	44.7µM*	79.4µM*	-5.7%	2.5%
Cc1ccn2c(NC3CCCC3)c(-c3ccsc3)nc2c1	7.08µM*	11.9%	9.2%	-0.2%	-2.8%	10.7%
Cc1nnc(SCC(=O)N(C)C2CCS(=O)(=O)C2)n1Cc1ccccc1 (configuration not stated)	-16.1%	20.4%[57.1 µM]	-18.7%	25.1%	18.5%	8.1%[57.1 µM]
Cc1nnc(SCC(=O)c2ccc(S(=O)(=O)N3CCOCC3)cc2)n1-c1ccccc1	-2.0%	?	?	31.6µM*	0.8%	3.6%
CCCn1c(/C=C/c2ccco2)nc2ccccc21	-0.7%	50.1µM*	-9.1%	35.5µM*	17.1%	13.7%
COc1ccc(NC(=O)c2cc([N+](=O)[O-])ccc2NC(=O)CNCc2ccccn2)c(OC)c1	22.7%	15.3%[57.1 µM]	31.6µM*	44.7µM*	-10.2%	-13.5%
CC1(c2ccccc2)NC(=O)N(N)C1=O (configuration not stated)	-13.8%	2.2%[57.1 µM]	-29.9%	21.9%	-4.2%	-2.0%[57.1 µM]
COc1ccc(S(=O)(=O)N(CC(=O)NCc2ccco2)C2CCCCC2)cc1OC	-6.8%	?	-2.0%	50.1µM*	-2.5%	5.6%[57.1 µM]
C/C(=N\NC(=S)NC(C)C)c1cccc([N+](=O)[O-])c1	0.1%	-4.4%	-16.1%	13.3%	-2.7%	0.9%
O=C(NC1CCCCCC1)C(=O)NC1CC1	-2.0%	17.9%	-5.8%	4.2%	2.7%	8.8%
CCN1C(C(=O)c2ccccc2)=C(OC(=O)COc2ccccc2)c2ccccc2S1(=O)=O	4.7%	28.2µM*	-6.0%	nt	-12.0%	-6.7%
